Source: PubChem BioAssay (NCI)
The panel holds about 83,000 compounds, 20% with a hit somewhere; the sample as a whole holds those more often.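 Activity criterion: percent growth below 10, measured after cells in 96-well plates were exposed to a single compound concentration for 48 hours.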 Active and inactive are the calls of the source.

Key:
Assay in all cases: NCI-60 one-dose screen, 48 h (100 = growth as untreated, 0 = no growth, -100 = all killed)
Settings in all cases: 10 µM unless noted
SK-MEL-2 melanoma = test system: SK-MEL-2 melanoma
EKVX NSCLC = test system: EKVX NSCLC
SN12C renal = test system: SN12C renal
UO-31 renal = test system: UO-31 renal
TK-10 renal = test system: TK-10 renal
ACHN renal = test system: ACHN renal
CAKI-1 renal = test system: CAKI-1 renal
A498 renal = test system: A498 renal
CCRF-CEM leukemia = test system: CCRF-CEM leukemia
MOLT-4 leukemia = test system: MOLT-4 leukemia
SR leukemia = test system: SR leukemia
RPMI-8226 leukemia = test system: RPMI-8226 leukemia
OVCAR-8 ovarian = test system: OVCAR-8 ovarian
OVCAR-5 ovarian = test system: OVCAR-5 ovarian
OVCAR-4 ovarian = test system: OVCAR-4 ovarian
SK-OV-3 ovarian = test system: SK-OV-3 ovarian
IGROV1 ovarian = test system: IGROV1 ovarian
OVCAR-3 ovarian = test system: OVCAR-3 ovarian
HS 578T breast = test system: HS 578T breast
NCI/ADR-RES ovarian = test system: NCI/ADR-RES ovarian

Measured: growth

CN(C)c1nc(NCCNS(=O)(=O)c2ccc(C3=Nc4c(N)nc(N)nc4NC(c4ccccc4)C3)cc2)nc(Nc2ccc(F)cc2)n1 (stereo not given)
active: MOLT-4 leukemia 2.62% | SR leukemia 1.17% | RPMI-8226 leukemia 4.93%
inactive: SK-MEL-2 melanoma 68.6% | EKVX NSCLC 51.4% | SN12C renal 37.8% | UO-31 renal 69% | TK-10 renal 65% | ACHN renal 76.3% | CAKI-1 renal 61.2% | A498 renal 57.3% | CCRF-CEM leukemia 22.2% | OVCAR-8 ovarian 42.3% | OVCAR-5 ovarian 75.3% | OVCAR-4 ovarian 38.9% | SK-OV-3 ovarian 80.7% | IGROV1 ovarian 32.1% | OVCAR-3 ovarian 45.2% | HS 578T breast 46.3% | NCI/ADR-RES ovarian 92.9%

O=C1/C(=C/C2=Cc3ccccc3OC2)SC(=S)N1c1ccccc1F
inactive: SK-MEL-2 melanoma 107% | EKVX NSCLC 98.8% | SN12C renal 103% | UO-31 renal 82.6% | TK-10 renal 105% | ACHN renal 107% | CAKI-1 renal 99.1% | A498 renal 122% | CCRF-CEM leukemia 97.5% | MOLT-4 leukemia 95.2% | SR leukemia 91% | RPMI-8226 leukemia 85.7% | OVCAR-8 ovarian 110% | OVCAR-5 ovarian 108% | OVCAR-4 ovarian 107% | SK-OV-3 ovarian 95.3% | IGROV1 ovarian 103% | OVCAR-3 ovarian 109% | HS 578T breast 105% | NCI/ADR-RES ovarian 109%

O=C(Nc1cccc(-n2cnc3cc(-c4ccc(O)cc4)ccc32)c1)C1CC1
active: OVCAR-3 ovarian -2.16% | HS 578T breast 9.4%
inactive: SK-MEL-2 melanoma 58.4% | EKVX NSCLC 44.4% | SN12C renal 24.9% | UO-31 renal 23.4% | TK-10 renal 67.4% | ACHN renal 15.4% | CAKI-1 renal 26.2% | A498 renal 78.2% | CCRF-CEM leukemia 25.6% | MOLT-4 leukemia 12.7% | SR leukemia 21.6% | RPMI-8226 leukemia 25.5% | OVCAR-8 ovarian 17.9% | OVCAR-5 ovarian 41.2% | OVCAR-4 ovarian 49.6% | SK-OV-3 ovarian 35.5% | IGROV1 ovarian 28.2% | NCI/ADR-RES ovarian 24.8%

CC(=O)Nc1cccc(-c2nc3cc(-c4ccc(O)cc4)ccc3n2C)c1
inactive: SK-MEL-2 melanoma 52.6% | EKVX NSCLC 35.1% | SN12C renal 43.8% | UO-31 renal 38.4% | TK-10 renal 59% | ACHN renal 16% | CAKI-1 renal 38.5% | A498 renal 86.8% | CCRF-CEM leukemia 28.3% | SR leukemia 59% | RPMI-8226 leukemia 28.4% | OVCAR-8 ovarian 22.2% | OVCAR-5 ovarian 93.6% | OVCAR-4 ovarian 20.9% | SK-OV-3 ovarian 77.5% | IGROV1 ovarian 51.7% | OVCAR-3 ovarian 31.3% | HS 578T breast 56.1% | NCI/ADR-RES ovarian 65.2%
active: MOLT-4 leukemia 9.2%

COc1ccc2c(c1)c(/C=N/Nc1ccc3ccccc3n1)cn2C
inactive: SK-MEL-2 melanoma 81.8% | EKVX NSCLC 53.1% | TK-10 renal 43.4% | A498 renal 83.3% | CCRF-CEM leukemia 10.8% | OVCAR-8 ovarian 28.9% | OVCAR-4 ovarian 12.3% | SK-OV-3 ovarian 54% | IGROV1 ovarian 16.4% | HS 578T breast 18.2%
active: SN12C renal -71.7% | UO-31 renal -31.3% | ACHN renal -85.4% | CAKI-1 renal -45.4% | MOLT-4 leukemia -27.4% | SR leukemia -17.3% | RPMI-8226 leukemia -26.7% | OVCAR-5 ovarian 7.2% | OVCAR-3 ovarian -34.2% | NCI/ADR-RES ovarian 2.35%

O=C1CCCc2cc(OCC(=O)N3CCCCC3)ccc2N1
inactive: SK-MEL-2 melanoma 111% | EKVX NSCLC 104% | SN12C renal 114% | UO-31 renal 92.9% | TK-10 renal 104% | ACHN renal 107% | CAKI-1 renal 96.7% | A498 renal 114% | CCRF-CEM leukemia 98.4% | MOLT-4 leukemia 102% | SR leukemia 104% | RPMI-8226 leukemia 101% | OVCAR-8 ovarian 104% | OVCAR-5 ovarian 123% | OVCAR-4 ovarian 103% | SK-OV-3 ovarian 111% | IGROV1 ovarian 121% | OVCAR-3 ovarian 110% | HS 578T breast 105% | NCI/ADR-RES ovarian 109%

C=C1CCC2C3(C)COC(c4ccc(F)cc4)OC3CCC2(C)C1CC(O)C1=CCOC1=O (stereo not given)
active: OVCAR-8 ovarian -2.76% | NCI/ADR-RES ovarian 0.657%
inactive: SK-MEL-2 melanoma 19.9% | EKVX NSCLC 62.6% | SN12C renal 32.1% | UO-31 renal 43.2% | TK-10 renal 96.6% | ACHN renal 30.2% | CAKI-1 renal 53.3% | A498 renal 118% | CCRF-CEM leukemia 21.4% | MOLT-4 leukemia 22.5% | SR leukemia 21.6% | RPMI-8226 leukemia 21.9% | OVCAR-5 ovarian 51% | OVCAR-4 ovarian 53.8% | SK-OV-3 ovarian 98% | IGROV1 ovarian 36.5% | OVCAR-3 ovarian 63.4% | HS 578T breast 71%

O=[N+]([O-])c1ccc(/C=C/c2nc3ccccc3n3c(=S)[nH]nc23)cc1
inactive: SK-MEL-2 melanoma 86.3% | EKVX NSCLC 70.7% | SN12C renal 71.1% | UO-31 renal 47.7% | TK-10 renal 127% | ACHN renal 72.7% | CAKI-1 renal 75.2% | A498 renal 91.9% | CCRF-CEM leukemia 69.8% | MOLT-4 leukemia 75.5% | SR leukemia 71.6% | RPMI-8226 leukemia 56.5% | OVCAR-8 ovarian 83% | OVCAR-5 ovarian 89.1% | OVCAR-4 ovarian 82.5% | SK-OV-3 ovarian 105% | IGROV1 ovarian 78.3% | OVCAR-3 ovarian 69.9% | HS 578T breast 75.7% | NCI/ADR-RES ovarian 85.2%

CN(C)CCn1c2ccccc2c2nc3cc4ccccc4cc3nc21
inactive: SK-MEL-2 melanoma 60.1% | EKVX NSCLC 36.8% | SN12C renal 32.3% | UO-31 renal 12.3% | TK-10 renal 53% | A498 renal 80.8% | CCRF-CEM leukemia 18.3% | RPMI-8226 leukemia 14.4% | OVCAR-4 ovarian 48% | SK-OV-3 ovarian 45.5% | OVCAR-3 ovarian 46.6% | HS 578T breast 42.7%
active: ACHN renal 7.52% | CAKI-1 renal 4.76% | MOLT-4 leukemia 7.22% | SR leukemia 5.18% | OVCAR-8 ovarian -46.8% | OVCAR-5 ovarian 8% | IGROV1 ovarian -9.73% | NCI/ADR-RES ovarian -19.4%

CCCCSc1nc(Nc2ccc(S(N)(=O)=O)cc2)c(C#N)c(-c2ccc(Cl)cc2)n1
active: SN12C renal -20.3% | ACHN renal -66.9% | OVCAR-8 ovarian -2.51% | OVCAR-4 ovarian 2.66%
inactive: SK-MEL-2 melanoma 118% | EKVX NSCLC 34.7% | UO-31 renal 14.6% | TK-10 renal 77.1% | CAKI-1 renal 55% | A498 renal 108% | CCRF-CEM leukemia 95% | MOLT-4 leukemia 52.8% | SR leukemia 19.4% | RPMI-8226 leukemia 52.7% | OVCAR-5 ovarian 51.5% | SK-OV-3 ovarian 30.4% | IGROV1 ovarian 37.5% | OVCAR-3 ovarian 54.1% | HS 578T breast 64.8% | NCI/ADR-RES ovarian 16.4%

Cn1cc(-c2nc(N)nnc2-c2c[nH]c3ccc(Br)cc23)c2cc(Br)cnc21
active: ACHN renal 6.39% | CAKI-1 renal -8.15% | A498 renal -14.3% | CCRF-CEM leukemia 0.493% | MOLT-4 leukemia -2.69% | SR leukemia -17.2% | RPMI-8226 leukemia -12% | OVCAR-8 ovarian 1.57% | SK-OV-3 ovarian 9.61% | OVCAR-3 ovarian 0.628%
inactive: SK-MEL-2 melanoma 13.1% | EKVX NSCLC 30.4% | SN12C renal 11.3% | UO-31 renal 10.4% | TK-10 renal 47.4% | OVCAR-5 ovarian 21.8% | OVCAR-4 ovarian 32.8% | IGROV1 ovarian 14.2% | HS 578T breast 30.2% | NCI/ADR-RES ovarian 12.5%

O=C(/C=C/Nc1ccc(Cl)cc1)c1ccc2c(c1)Nc1ccccc1S2
inactive: SK-MEL-2 melanoma 55.1% | EKVX NSCLC 55.8% | SN12C renal 61.8% | UO-31 renal 36.1% | TK-10 renal 72% | ACHN renal 30.7% | CAKI-1 renal 38.3% | A498 renal 108% | CCRF-CEM leukemia 81.1% | MOLT-4 leukemia 66.2% | SR leukemia 58.1% | RPMI-8226 leukemia 62.3% | OVCAR-8 ovarian 12.4% | OVCAR-5 ovarian 83.4% | SK-OV-3 ovarian 20.7% | IGROV1 ovarian 39.5% | OVCAR-3 ovarian 61.5% | NCI/ADR-RES ovarian 25.7%
active: OVCAR-4 ovarian 2.72% | HS 578T breast 8.24%

C#CCOc1cc(N(CC)CC)ccc1C(C(=O)NC(C)(C)C)N(C(=O)C1CCc2cc(F)ccc2O1)c1ccc(F)cc1 (stereo not given)
active: SK-MEL-2 melanoma -24.7% | MOLT-4 leukemia 9.55%
inactive: EKVX NSCLC 37.8% | SN12C renal 48.9% | UO-31 renal 30.4% | TK-10 renal 68.7% | ACHN renal 33.5% | CAKI-1 renal 30.7% | A498 renal 78.5% | CCRF-CEM leukemia 40.4% | SR leukemia 26.7% | RPMI-8226 leukemia 25.4% | OVCAR-8 ovarian 52.4% | OVCAR-5 ovarian 69.7% | OVCAR-4 ovarian 51% | SK-OV-3 ovarian 62.4% | IGROV1 ovarian 68.2% | OVCAR-3 ovarian 47.9% | HS 578T breast 64.4% | NCI/ADR-RES ovarian 56.8%

CC12CC[C@@H]3[C@]4(C)COC(c5cn[nH]c5-c5ccc(Br)cc5)O[C@@H]4CC[C@@]3(C)[C@@H]1CC(C1=CCOC1=O)O2 (stereo not given in full)
inactive: SK-MEL-2 melanoma 52.4% | EKVX NSCLC 43.2% | SN12C renal 57.5% | UO-31 renal 25.1% | TK-10 renal 54.6% | ACHN renal 47% | CAKI-1 renal 43.3% | A498 renal 97.8% | CCRF-CEM leukemia 51.4% | SR leukemia 40.6% | RPMI-8226 leukemia 24.9% | OVCAR-8 ovarian 62.6% | OVCAR-5 ovarian 81.5% | OVCAR-4 ovarian 36.1% | SK-OV-3 ovarian 73.5% | IGROV1 ovarian 50.3% | OVCAR-3 ovarian 56% | HS 578T breast 55.6% | NCI/ADR-RES ovarian 51.9%
active: MOLT-4 leukemia -0.166%

CCOC(=O)/C=C/c1cccc2c1C(=O)NC(C)(c1cc3cc(Br)ccc3oc1=O)N2 (stereo not given)
active: SK-MEL-2 melanoma 5.72%
inactive: EKVX NSCLC 43.8% | SN12C renal 53.3% | UO-31 renal 19.8% | TK-10 renal 58.4% | ACHN renal 28.1% | CAKI-1 renal 20.2% | A498 renal 59.8% | CCRF-CEM leukemia 36.8% | MOLT-4 leukemia 30.4% | SR leukemia 27.7% | RPMI-8226 leukemia 32% | OVCAR-8 ovarian 37.8% | OVCAR-5 ovarian 76.4% | OVCAR-4 ovarian 40.2% | SK-OV-3 ovarian 38.6% | IGROV1 ovarian 18.2% | OVCAR-3 ovarian 48.4% | HS 578T breast 63.2% | NCI/ADR-RES ovarian 42.2%
